Measurements from the supplement of paper PMC4466140.

What follows are binders tested against AgAbp1 (assay: SPOT peptide array binding signal intensity (averaged, normalized) (arbitrary units (background-subtracted, floor 0; scale differs between SH3 domains)); higher = stronger binding of the SH3 domain to the peptide).
Procedure: (§1)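 GST-tagged SH3 domains from S. cerevisiae (Sc), A. gossypii (Ag), C. albicans (Ca) and S. pombe (Sp) were incubated at 10 ug/ml overnight at 4 C on cellulose SPOT membranes carrying 292 synthetic 15-mer peptides mined from the S. cerevisiae proteome (cysteines replaced by serines). Binding was detected with anti-GST antibody, HRP secondary and chemiluminescence, quantified with Genespotter, and reported as normalized spot intensities averaged over biological replicates.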

Row | Binder | SPOT peptide array binding signal intensity
1 | NRLRKRLNLPSEISI | 52

The binders below were run against AgBbc1 in the same assay as above.
Procedure: as §1

Row | Binder | SPOT peptide array binding signal intensity
2 | NRLRKRLNLPSEISI | 2

Each binder was assayed against AgBem1-D1 in the same assay as above.
Procedure: as §1

Row | Binder | SPOT peptide array binding signal intensity
3 | NRLRKRLNLPSEISI | 126

These binders were tested against AgBzz1-D1 in the same assay as above.
Procedure: as §1

Row | Binder | SPOT peptide array binding signal intensity
4 | NRLRKRLNLPSEISI | 7

The binders below were run against AgBzz1-D2 in the same assay as above.
Procedure: as §1

Row | Binder | SPOT peptide array binding signal intensity
5 | NRLRKRLNLPSEISI | 9

Each binder was assayed against AgCyk3 in the same assay as above.
Procedure: as §1

Row | Binder | SPOT peptide array binding signal intensity
6 | NRLRKRLNLPSEISI | 1

These binders were tested against AgFus1 in the same assay as above.
Procedure: as §1

Row | Binder | SPOT peptide array binding signal intensity
7 | NRLRKRLNLPSEISI | 444

The binders below were run against AgHof1 in the same assay as above.
Procedure: as §1

Row | Binder | SPOT peptide array binding signal intensity
8 | NRLRKRLNLPSEISI | 45.2

The binders below were run against AgHse1 in the same assay as above.
Procedure: as §1

Row | Binder | SPOT peptide array binding signal intensity
9 | NRLRKRLNLPSEISI | 2040

These binders were tested against AgLsb1 in the same assay as above.
Procedure: as §1

Row | Binder | SPOT peptide array binding signal intensity
10 | NRLRKRLNLPSEISI | 36.2

The binders below were run against AgLsb4 in the same assay as above.
Procedure: as §1

Row | Binder | SPOT peptide array binding signal intensity
11 | NRLRKRLNLPSEISI | 21.5

The binders below were run against AgMyo5 in the same assay as above.
Procedure: as §1

Row | Binder | SPOT peptide array binding signal intensity
12 | NRLRKRLNLPSEISI | ≤ 0

What follows are binders tested against AgNbp2 in the same assay as above.
Procedure: as §1

Row | Binder | SPOT peptide array binding signal intensity
13 | NRLRKRLNLPSEISI | 74

Each binder was assayed against AgRvs167 in the same assay as above.
Procedure: as §1

Row | Binder | SPOT peptide array binding signal intensity
14 | NRLRKRLNLPSEISI | 4.67

Each binder was assayed against AgSho1 in the same assay as above.
Procedure: as §1

Row | Binder | SPOT peptide array binding signal intensity
15 | NRLRKRLNLPSEISI | 26.5

Each binder was assayed against AgSla1-D1-D2 in the same assay as above.
Procedure: as §1

Row | Binder | SPOT peptide array binding signal intensity
16 | NRLRKRLNLPSEISI | 33

These binders were tested against AgSla1-D3 in the same assay as above.
Procedure: as §1

Row | Binder | SPOT peptide array binding signal intensity
17 | NRLRKRLNLPSEISI | 5.5

What follows are binders tested against CaAbp1-D1 in the same assay as above.
Procedure: as §1

Row | Binder | SPOT peptide array binding signal intensity
18 | NRLRKRLNLPSEISI | 649

The binders below were run against CaAbp1-D2 in the same assay as above.
Procedure: as §1

Row | Binder | SPOT peptide array binding signal intensity
19 | NRLRKRLNLPSEISI | 307

The binders below were run against CaBbc1 in the same assay as above.
Procedure: as §1

Row | Binder | SPOT peptide array binding signal intensity
20 | NRLRKRLNLPSEISI | 9.75

Each binder was assayed against CaBem1-D1 in the same assay as above.
Procedure: as §1

Row | Binder | SPOT peptide array binding signal intensity
21 | NRLRKRLNLPSEISI | 2

What follows are binders tested against CaBzz1-D1 in the same assay as above.
Procedure: as §1

Row | Binder | SPOT peptide array binding signal intensity
22 | NRLRKRLNLPSEISI | 10

The binders below were run against CaBzz1-D2 in the same assay as above.
Procedure: as §1

Row | Binder | SPOT peptide array binding signal intensity
23 | NRLRKRLNLPSEISI | 18.2

What follows are binders tested against CaCyk3 in the same assay as above.
Procedure: as §1

Row | Binder | SPOT peptide array binding signal intensity
24 | NRLRKRLNLPSEISI | 4

What follows are binders tested against CaFus1 in the same assay as above.
Procedure: as §1

Row | Binder | SPOT peptide array binding signal intensity
25 | NRLRKRLNLPSEISI | 1980

The binders below were run against CaHof1 in the same assay as above.
Procedure: as §1

Row | Binder | SPOT peptide array binding signal intensity
26 | NRLRKRLNLPSEISI | ≤ 0

Each binder was assayed against CaHse1 in the same assay as above.
Procedure: as §1

Row | Binder | SPOT peptide array binding signal intensity
27 | NRLRKRLNLPSEISI | 95.2

Each binder was assayed against CaLsb1 in the same assay as above.
Procedure: as §1

Row | Binder | SPOT peptide array binding signal intensity
28 | NRLRKRLNLPSEISI | 5.5

Each binder was assayed against CaLsb4 in the same assay as above.
Procedure: as §1

Row | Binder | SPOT peptide array binding signal intensity
29 | NRLRKRLNLPSEISI | 14

Each binder was assayed against CaMyo5 in the same assay as above.
Procedure: as §1

Row | Binder | SPOT peptide array binding signal intensity
30 | NRLRKRLNLPSEISI | 4.5

These binders were tested against CaNbp2 in the same assay as above.
Procedure: as §1

Row | Binder | SPOT peptide array binding signal intensity
31 | NRLRKRLNLPSEISI | 286

The binders below were run against CaRvs167 in the same assay as above.
Procedure: as §1

Row | Binder | SPOT peptide array binding signal intensity
32 | NRLRKRLNLPSEISI | 6.83

These binders were tested against CaRvs167-3 in the same assay as above.
Procedure: as §1

Row | Binder | SPOT peptide array binding signal intensity
33 | NRLRKRLNLPSEISI | 48.8

What follows are binders tested against CaSho1 in the same assay as above.
Procedure: as §1

Row | Binder | SPOT peptide array binding signal intensity
34 | NRLRKRLNLPSEISI | 353

These binders were tested against CaSla1-D1-D2 in the same assay as above.
Procedure: as §1

Row | Binder | SPOT peptide array binding signal intensity
35 | NRLRKRLNLPSEISI | 16

The binders below were run against CaSla1-D3 in the same assay as above.
Procedure: as §1

Row | Binder | SPOT peptide array binding signal intensity
36 | NRLRKRLNLPSEISI | 3

What follows are binders tested against ScAbp1 in the same assay as above.
Procedure: as §1

Row | Binder | SPOT peptide array binding signal intensity
37 | NRLRKRLNLPSEISI | 191

The binders below were run against ScBbc1 in the same assay as above.
Procedure: as §1

Row | Binder | SPOT peptide array binding signal intensity
38 | NRLRKRLNLPSEISI | 2.5

What follows are binders tested against ScBem1-D1 in the same assay as above.
Procedure: as §1

Row | Binder | SPOT peptide array binding signal intensity
39 | NRLRKRLNLPSEISI | 61

Each binder was assayed against ScBzz1-D1 in the same assay as above.
Procedure: as §1

Row | Binder | SPOT peptide array binding signal intensity
40 | NRLRKRLNLPSEISI | 21

These binders were tested against ScBzz1-D2 in the same assay as above.
Procedure: as §1

Row | Binder | SPOT peptide array binding signal intensity
41 | NRLRKRLNLPSEISI | 5.5

The binders below were run against ScCyk3 in the same assay as above.
Procedure: as §1

Row | Binder | SPOT peptide array binding signal intensity
42 | NRLRKRLNLPSEISI | 140

Each binder was assayed against ScFus1 in the same assay as above.
Procedure: as §1

Row | Binder | SPOT peptide array binding signal intensity
43 | NRLRKRLNLPSEISI | 524

Each binder was assayed against ScHof1 in the same assay as above.
Procedure: as §1

Row | Binder | SPOT peptide array binding signal intensity
44 | NRLRKRLNLPSEISI | 2.5

Each binder was assayed against ScHse1 in the same assay as above.
Procedure: as §1

Row | Binder | SPOT peptide array binding signal intensity
45 | NRLRKRLNLPSEISI | 2410

What follows are binders tested against ScLsb1 in the same assay as above.
Procedure: as §1

Row | Binder | SPOT peptide array binding signal intensity
46 | NRLRKRLNLPSEISI | 22.5

These binders were tested against ScLsb2 in the same assay as above.
Procedure: as §1

Row | Binder | SPOT peptide array binding signal intensity
47 | NRLRKRLNLPSEISI | ≤ 0

Each binder was assayed against ScLsb3 in the same assay as above.
Procedure: as §1

Row | Binder | SPOT peptide array binding signal intensity
48 | NRLRKRLNLPSEISI | 57

Each binder was assayed against ScLsb4 in the same assay as above.
Procedure: as §1

Row | Binder | SPOT peptide array binding signal intensity
49 | NRLRKRLNLPSEISI | 7

These binders were tested against ScMyo3 in the same assay as above.
Procedure: as §1

Row | Binder | SPOT peptide array binding signal intensity
50 | NRLRKRLNLPSEISI | ≤ 0

These binders were tested against ScMyo5 in the same assay as above.
Procedure: as §1

Row | Binder | SPOT peptide array binding signal intensity
51 | NRLRKRLNLPSEISI | 2.5

What follows are binders tested against ScNbp2 in the same assay as above.
Procedure: as §1

Row | Binder | SPOT peptide array binding signal intensity
52 | NRLRKRLNLPSEISI | 70

The binders below were run against ScPex13 in the same assay as above.
Procedure: as §1

Row | Binder | SPOT peptide array binding signal intensity
53 | NRLRKRLNLPSEISI | 0.5

These binders were tested against ScRvs167 in the same assay as above.
Procedure: as §1

Row | Binder | SPOT peptide array binding signal intensity
54 | NRLRKRLNLPSEISI | 2.5

The binders below were run against ScSho1 in the same assay as above.
Procedure: as §1

Row | Binder | SPOT peptide array binding signal intensity
55 | NRLRKRLNLPSEISI | 662

Each binder was assayed against ScSla1-D1-D2 in the same assay as above.
Procedure: as §1

Row | Binder | SPOT peptide array binding signal intensity
56 | NRLRKRLNLPSEISI | 19.5

These binders were tested against ScSla1-D3 in the same assay as above.
Procedure: as §1

Row | Binder | SPOT peptide array binding signal intensity
57 | NRLRKRLNLPSEISI | 12.5

These binders were tested against SpAbp1-D1 in the same assay as above.
Procedure: as §1

Row | Binder | SPOT peptide array binding signal intensity
58 | NRLRKRLNLPSEISI | 293

These binders were tested against SpBbc1 in the same assay as above.
Procedure: as §1

Row | Binder | SPOT peptide array binding signal intensity
59 | NRLRKRLNLPSEISI | 6

These binders were tested against SpBzz1-D1 in the same assay as above.
Procedure: as §1

Row | Binder | SPOT peptide array binding signal intensity
60 | NRLRKRLNLPSEISI | 11

The binders below were run against SpBzz1-D2 in the same assay as above.
Procedure: as §1

Row | Binder | SPOT peptide array binding signal intensity
61 | NRLRKRLNLPSEISI | 1.5

What follows are binders tested against SpCyk3 in the same assay as above.
Procedure: as §1

Row | Binder | SPOT peptide array binding signal intensity
62 | NRLRKRLNLPSEISI | ≤ 0

What follows are binders tested against SpHof1 in the same assay as above.
Procedure: as §1

Row | Binder | SPOT peptide array binding signal intensity
63 | NRLRKRLNLPSEISI | 60

The binders below were run against SpHof1-2 in the same assay as above.
Procedure: as §1

Row | Binder | SPOT peptide array binding signal intensity
64 | NRLRKRLNLPSEISI | 7

The binders below were run against SpHof1-3 in the same assay as above.
Procedure: as §1

Row | Binder | SPOT peptide array binding signal intensity
65 | NRLRKRLNLPSEISI | 708

Each binder was assayed against SpHse1 in the same assay as above.
Procedure: as §1

Row | Binder | SPOT peptide array binding signal intensity
66 | NRLRKRLNLPSEISI | 2460

The binders below were run against SpLsb1 in the same assay as above.
Procedure: as §1

Row | Binder | SPOT peptide array binding signal intensity
67 | NRLRKRLNLPSEISI | 96.8

Each binder was assayed against SpLsb4 in the same assay as above.
Procedure: as §1

Row | Binder | SPOT peptide array binding signal intensity
68 | NRLRKRLNLPSEISI | 29

Each binder was assayed against SpMyo1 in the same assay as above.
Procedure: as §1

Row | Binder | SPOT peptide array binding signal intensity
69 | NRLRKRLNLPSEISI | 5

What follows are binders tested against SpNbp2 in the same assay as above.
Procedure: as §1

Row | Binder | SPOT peptide array binding signal intensity
70 | NRLRKRLNLPSEISI | 71

The binders below were run against SpPex13 in the same assay as above.
Procedure: as §1

Row | Binder | SPOT peptide array binding signal intensity
71 | NRLRKRLNLPSEISI | 7.5

Each binder was assayed against SpRvs167 in the same assay as above.
Procedure: as §1

Row | Binder | SPOT peptide array binding signal intensity
72 | NRLRKRLNLPSEISI | 2.33

The binders below were run against SpSla1-D1-D2 in the same assay as above.
Procedure: as §1

Row | Binder | SPOT peptide array binding signal intensity
73 | NRLRKRLNLPSEISI | ≤ 0

What follows are binders tested against SpSla1-D3 in the same assay as above.
Procedure: as §1

Row | Binder | SPOT peptide array binding signal intensity
74 | NRLRKRLNLPSEISI | 3
